Results published in paper PMC5540273 (PLoS ONE, 2017).

The compounds below were run on BMPR1B. Conditions: concentration: 1 μM, replicates: in singlicate; n = 1.
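Note: KINOMEscan kinase panel screen.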

Point of comparison: COc1cc(Nc2nccc(N3CCC(NS(=O)(=O)c4ccc(NC(C)=O)cc4)CC3)n2)cc(OC)c1OC [GSK1379825], “%Inh” value 0%. Against it:
- Cc1cc(-c2ccnc(Nc3cccc(C#N)c3)n2)cc(C)c1O [GSK1440913] — the same, 0%
- Cc1ccc(C)c(NC(=O)Nc2ccc(C)c(-c3ccc(C(=O)Nc4ccncc4)cc3)c2)c1 [GSK1398473] — the same, 0%
- CN(C)CCNS(=O)(=O)c1ccc(-c2ccnc3[nH]ccc23)cc1 [GSK977620] — the same, 0%
- O=C(Nc1n[nH]c2nc(-c3cccc(O)c3)ccc12)C1CC1 [SB-711805] — higher, 86%
- COc1cccc(C2=C(Nc3cccc(O)c3)C(=O)NC2=O)c1 [SB-390771] — the same, 0%
- CSc1ccc(NC2=C(c3ccc(Cl)cc3)C(=O)NC2=O)cc1 [SB-317658] — the same, 0%
- Cc1ccc(O)cc1Nc1ccnc2cc(-c3ccc(CN4CCCCC4)o3)ccc12 [GW557777] — higher, 99.9%
- Fc1cc(Cl)ccc1Nc1ccnc2cc(-c3ccc(CN4CCOCC4)o3)ccc12 [GW560109] — higher, 62%
- COC(=O)Nc1nc2ccc(Oc3ccc(NC(=O)Nc4cc(C(F)(F)F)ccc4F)cc3)cc2[nH]1.Cl [GW654607] — the same, 0%
- CN(c1ccc(NC(=O)N2CCN(CCCN3CCOCC3)CC2)cc1)c1ccnc(Nc2ccc(CS(C)(=O)=O)cc2)n1.Cl [GW830899] — higher, 7%
- CCn1c(-c2nonc2N)nc2c(-c3ccccc3)ncc(OCCCN)c21.O=C(O)C(F)(F)F.O=C(O)C(F)(F)F [GSK260205] — the same, 0%
- COc1cc(Nc2nccc(N3CCC(NC(=O)Nc4ccc5c(c4)OCO5)C3)n2)cc(OC)c1OC (stereo not shown) [GSK1379766] — the same, 0%
- Cc1ccc(NC(=O)c2ccnc(N3CCCCC3)c2)cc1-c1ccc(C(=O)NCC2CC2)cc1 [GW775610] — the same, 0%
- COC(=O)Nc1nc2ccc(Oc3ccc(CC(=O)Nc4cc(C(F)(F)F)ccc4F)cc3)cc2[nH]1 [GW680903] — the same, 0%
- COc1ccc(NC(=O)c2ccoc2)cc1-c1ccc(C(=O)NCC2CC2)cc1 [GW810437] — higher, 2%
- Cc1cccc(Nc2nc(NCCN)ncc2C(N)=O)c1 [GSK1292139] — the same, 0%
- Cl.N#CCc1ccc(Nc2nccc(Nc3ccc(Oc4ccccc4)cc3)n2)cc1 [GW639905] — the same, 0%
- Fc1cc(Cl)ccc1Nc1ccnc2cc(-c3ccc(CN4CCSCC4)o3)ccc12 [GW560106] — higher, 45%
- NCCC(NC(=O)c1cc(Br)c(-c2ccnc3[nH]ccc23)s1)c1ccccc1.O=C(O)C(F)(F)F.O=C(O)C(F)(F)F (stereo not shown) [GSK1307810] — the same, 0%
- O=C(O)C(F)(F)F.O=c1[nH]ccc2nc(N[C@@H]3CCNC3)nc(Nc3ccc4c(c3)S(=O)(=O)CC4)c12 [GSK2181306] — higher, 7%
- Cc1ccccc1CC(=O)N1CCc2cc(-c3cn(C)c4ncnc(N)c34)ccc21 [GSK2603346] — the same, 0%
- CCNC(=O)/C=C/c1n[nH]c2cc(Sc3ccccc3C(=O)NC)ccc12 — higher, 30%
- Nc1ncc(-c2ccc3nccc(-c4ccncc4)c3c2)cc1S(=O)(=O)N1CCCCC1 [GSK1693850] — the same, 0%
- CS(=O)(=O)c1cccc(CNc2nc(Nc3ccc4c(c3)CCC(=O)N4)ncc2C(F)(F)F)c1 — the same, 0%
- COc1ccc(C)c(Nc2ccnc(Nc3ccc(-c4cnc[nH]4)cc3)n2)c1.Cl [GW784041] — higher, 99.9%
- O=C(O)C(F)(F)F.O=c1[nH]ccc2nc(N[C@@H]3CCNC3)nc(Nc3cc(Cl)cc(Cl)c3)c12 [GSK2188764] — the same, 0%
- Cl.Cl.NC(CNC(=O)c1cc(Br)c(-c2ccnc3[nH]ccc23)s1)c1ccccc1 (stereo not shown) [GSK1322949] — higher, 12%
- COC(=O)Nc1nc2cc(Oc3ccc(NC(=O)Nc4cccc(SC)c4)cc3)ccc2[nH]1.Cl [GW697999] — the same, 0%
- CCOc1nccc(-c2c(-c3ccc(F)cc3)ncn2C2CCNCC2)n1 [SB-249175] — higher, 20%
- Cl.Cl.NCC(NC(=O)c1cc(-c2cccnc2)c(-c2ccnc3[nH]ccc23)s1)c1ccccc1 (stereo not shown) [GSK1323434] — higher, 51%
- Nc1ncnc2scc(-c3ccc(NC(=O)Cc4cc(F)ccc4F)cc3)c12.O=C(O)C(F)(F)F [SB-731254-M] — higher, 10%
- Cn1cc(-c2ccc3c(c2)CCN3C(=O)Cc2cc(F)cc(C(F)(F)F)c2)c2c(N)ncnc21 [GSK2635225] — the same, 0%
- COc1cccc2c(-c3ccncc3)c(-c3ccc(F)cc3)nn12 [GW468513] — the same, 0%
- COc1cccc(NC(=O)NCCNc2ccnc(Nc3ccc(F)cc3)n2)c1 [GSK1379879] — the same, 0%
- Cn1cc(-c2ccc3c(c2)CCN3C(=O)Cc2cc(F)cc(F)c2F)c2c(N)ncnc21 [GSK2634140] — higher, 5%
- CN(C)CCOc1ccc(-c2cc(-c3ccc(Cl)c(O)c3)c(-c3ccncc3)[nH]2)cc1.Cl.Cl [SB-684387] — higher, 29%
